From PMC4336329 (PLoS ONE, 2015)
Screen size: about 310,000 compounds; about 14,000 (4.5%) showed an effect of 50% or more. The effect is printed as a negative number. The sample holds strong results, similar compounds and a random draw of the others, so the mix is not that of the screen.

Molecular target: human ether-à-go-go-related gene (hERG) potassium channel (human, UniProt Q12809)
Test: primary screen, population patch clamp on CHO cells stably expressing hERG; higher = less effect of the substance
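Also: peak tail current of the secondary pulse compared with the same well before compound.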

human ether-à-go-go-related gene (hERG) potassium channel, sequence (Q12809 whole entry, looked up): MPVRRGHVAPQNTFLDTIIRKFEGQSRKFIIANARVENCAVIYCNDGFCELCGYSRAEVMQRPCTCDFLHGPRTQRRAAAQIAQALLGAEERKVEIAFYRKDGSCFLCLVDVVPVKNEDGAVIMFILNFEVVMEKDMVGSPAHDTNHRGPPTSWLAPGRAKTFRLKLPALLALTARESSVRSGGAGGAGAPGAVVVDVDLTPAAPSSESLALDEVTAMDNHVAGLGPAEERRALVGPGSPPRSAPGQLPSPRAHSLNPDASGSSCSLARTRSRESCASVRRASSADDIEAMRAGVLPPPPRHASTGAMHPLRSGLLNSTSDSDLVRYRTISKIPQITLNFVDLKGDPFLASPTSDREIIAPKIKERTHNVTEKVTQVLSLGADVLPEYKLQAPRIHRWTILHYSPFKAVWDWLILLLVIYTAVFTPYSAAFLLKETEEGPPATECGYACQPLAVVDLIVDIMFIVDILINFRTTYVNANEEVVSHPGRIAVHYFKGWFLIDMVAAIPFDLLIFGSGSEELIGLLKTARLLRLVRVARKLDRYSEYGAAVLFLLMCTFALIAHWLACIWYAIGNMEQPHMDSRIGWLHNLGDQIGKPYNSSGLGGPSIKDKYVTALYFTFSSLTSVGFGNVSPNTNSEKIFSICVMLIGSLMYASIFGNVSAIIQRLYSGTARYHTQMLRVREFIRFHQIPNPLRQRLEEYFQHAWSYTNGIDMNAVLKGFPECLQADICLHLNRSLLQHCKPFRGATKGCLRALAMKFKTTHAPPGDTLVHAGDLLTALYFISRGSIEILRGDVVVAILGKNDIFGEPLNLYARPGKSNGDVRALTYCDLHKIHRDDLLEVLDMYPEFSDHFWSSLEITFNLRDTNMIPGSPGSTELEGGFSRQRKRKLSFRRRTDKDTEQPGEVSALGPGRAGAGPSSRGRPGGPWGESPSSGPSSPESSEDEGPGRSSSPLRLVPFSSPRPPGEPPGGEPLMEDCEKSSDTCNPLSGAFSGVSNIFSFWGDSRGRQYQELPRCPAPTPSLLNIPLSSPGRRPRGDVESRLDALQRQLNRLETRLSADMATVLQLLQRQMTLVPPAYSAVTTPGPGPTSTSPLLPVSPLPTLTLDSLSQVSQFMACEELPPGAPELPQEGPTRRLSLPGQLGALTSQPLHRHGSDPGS

| Structure (SMILES) | hERG current change (%, negative = inhibition) at 10uM |
| --- | --- |
| O=C(Cc1ccccc1)Nc1ccc(C(=O)NCc2ccccc2)cc1 | 11.2% |
| O=C(CSc1nnc(-c2cccnc2)n1Cc1ccco1)c1ccc(Br)cc1 | -63.8% |
| COc1ccc(CC(=O)Nc2nc3ccc(F)cc3s2)cc1S(=O)(=O)N1CCOCC1 | -19.4% |
| COc1ccccc1CN(CC(=O)NCc1ccc(F)cc1)C(=O)c1csnn1 | -35.3% |
| C=CCn1c(O)c(C(CC)=NCc2ccc3c(c2)OCO3)c(=O)[nH]c1=O | 3.09% |
| CCOc1ccc(C(=O)Nc2c3c(nn2-c2ccc(F)cc2)CS(=O)C3)cc1 (centres unmarked) | -1.14% |
| O=C(c1cc2ccccc2oc1=O)N1CCN(c2ncccn2)CC1 | 8.16% |
| COc1ccc(C(=O)NNC(=O)C23CC4CC(CC(C4)C2)C3)cc1OC | 0.327% |
| Cc1cccc(-n2nc([N+](=O)[O-])c(N3CCN(C(=O)c4ccco4)CC3)[n+]2[O-])c1 | -68.7% |
| Cc1c(Cl)cccc1NC(=S)N1CCN(c2ccc([N+](=O)[O-])cn2)CC1 | 2.33% |
| COc1ccc(CN(C)CC(=O)Nc2ccc(N3CCOCC3)cc2)cc1OC | -7.84% |
| CCCc1cc(=O)oc2c3c(cc(OCC(=O)NCCCn4ccnc4)c12)OC(C)(C)CC3 | -73.9% |
| CS(=O)(=O)NCC(c1cccnc1)N1CCN(c2ccccc2F)CC1 (centres unmarked) | -9.77% |
| O=C(NCCc1ccccn1)c1ccc(OC2CCN(CCc3ccccc3)CC2)cc1 | -41.9% |
| COc1ccc(/C=N/n2cnc3c([nH]c4ccc(F)cc43)c2=O)cc1CSc1ccccn1 | 20.6% |
| CCCCOC(=O)C1=C(C)NC(=O)NC1c1ccc(N(C)C)cc1 (centres unmarked) | 21.7% |
| Cc1nn(C)c(C(=O)NNC(=S)NCc2ccco2)c1Cl | 7.69% |
| COc1ccc(C(NC(=O)c2cccnc2)c2cc(Cl)c3cccnc3c2O)cc1OC (centres unmarked) | 10.5% |
| COC(=O)C1=C(c2cccc(OCc3ccccc3)c2)C[C@@H]2CC[C@H]1N2C(=O)NNCc1ccccc1 | 10.8% |
| O=C(NCC1(N2CCOCC2)CCCCC1)c1cccc(S(=O)(=O)Nc2ccc(F)cc2)c1 | -44.1% |
| COc1ccc(N2CCN(C(=O)Cc3ccc(OC)c(OC)c3)CC2)cc1 | 6.38% |
| CCCCn1nc(C(=O)NCC(=O)Nc2c(C)cccc2C)c2ccccc2c1=O | -68.9% |

| Structure (SMILES) | hERG current change (%, negative = inhibition) at 10uM |
| --- | --- |
| O=C(Nc1ccc(Br)c(C(F)(F)F)c1)c1ccc(C(F)(F)F)cc1 | 11.8% |
| Cc1cc([N+](=O)[O-])ccc1NC(=O)c1sc2ncn(CC(=O)N3CCOCC3)c(=O)c2c1C | -0.176% |
| COc1ccc(-n2cc(CNCc3cccnc3)c(-c3cccc(F)c3)n2)cc1 | -47.7% |
| COC(=O)c1cc(NC(=O)c2cccnc2)cc(C(=O)OC)c1 | 11% |
| O=C(CC12CC3CC(CC(C3)C1)C2)Nc1ccc2c(c1)COC2=O | -9.44% |
| Cc1ccc(Cn2c(C(CO)Nc3nc(-c4ccc(F)cc4)cs3)nc3ccccc32)cc1 (centres unmarked) | 15.4% |
| CCN1CCN(c2ccc(NC(=O)c3cc4ccccc4cc3OC)cc2C)CC1 | -48.7% |
| COC(=O)c1ccccc1NC(=O)C12CC3CC(C1)CC(n1cnc(Cl)n1)(C3)C2 | -38.5% |
| COC(/C=C/Nc1ccc(OC)cc1)=C(C#N)C#N | -59.9% |
| CCOC(=O)c1cc(C)n(-c2ccc(OC)c(OC)c2)c1C | -16.5% |
| CCCn1cc(CN2CCC(C(=O)Nc3cccc(-c4cscn4)c3)CC2)c(C)n1 | -45.3% |
| NC(=O)N/N=C/c1cc(Br)ccc1OCC(=O)NCc1ccccc1 | -6.43% |
| Cl.OC(CN1C2=NCCCN2c2ccccc21)c1ccc(Cl)cc1 (centres unmarked) | -75.9% |
| CC1CCC(C(C)C)C(OC(=O)COC(=O)c2ccccc2N)C1 (centres unmarked) | 9.64% |
| Cc1ccc(S(=O)(=O)c2cc3c(=O)n4cccc(C)c4nc3n(Cc3ccncc3)c2=N)cc1 | -40.8% |
| Cc1cccc2cc(C(c3nnnn3Cc3ccccc3)N3CCN(c4ccccc4)CC3)c(=O)[nH]c12 (centres unmarked) | -29.1% |
| Fc1ccc(NC(=S)NCCc2ccccn2)cc1 | 7.88% |
| Cn1c(=O)c2c(nc(SCC(=O)NCc3ccc4c(c3)OCO4)n2Cc2ccccc2)n(C)c1=O | -46.9% |
| CCn1c(SCc2ccc(C#N)cc2)nnc1-c1ccc(S(=O)(=O)N2CCCCC2)cc1 | -70.7% |
| O=c1cccc(-c2ccccc2)[nH]1 | -2.53% |
| CN(C)c1ccc2c3c(ccc(N(C)C)c13)COC2 | -34.8% |
| Cc1cccc(CS(=O)(=O)Cc2ccc(C(=O)NCCc3ccccc3)o2)c1 | -38.8% |

| Structure (SMILES) | hERG current change (%, negative = inhibition) at 10uM |
| --- | --- |
| Cl.Fc1ccccc1Nc1nc(Cl)nc(Cl)n1 | 7.69% |
| CC(Oc1ccc(Br)cc1Br)C(=O)NC1CCCC1 (centres unmarked) | 16.2% |
| C=CCSc1nc2c(c(=O)[nH]1)C(C(C)C)C(C#N)=C(N)O2 (centres unmarked) | 3.05% |
| CN1CCN(c2ccc(NC(=O)c3ccc(C(F)(F)F)cc3)cn2)CC1 | -73.2% |
| CC(Oc1ccc2ccc(=O)oc2c1)C(=O)NCCCn1ccnc1 (centres unmarked) | 28.5% |
| Cc1ccc(S(=O)(=O)/N=C(/c2ccccc2)N(C)C)c(C)c1 | 12.7% |
| CCN(C(=O)COC(=O)Cc1c[nH]c2ccccc12)c1c(N)n(Cc2ccccc2)c(=O)[nH]c1=O | 16.3% |
| CCOc1ccc(N(CC(=O)NC2CCCC2)C(=O)CCC(=O)Nc2ccccn2)cc1 | -56.2% |
| COc1ccc(CCNC(=O)C2CCN(S(=O)(=O)c3ccc(C)cc3)CC2)cc1 | 0.741% |
| CCOc1ccccc1-n1c(=O)c2ccccc2c2ccccc2c1=O | -6.99% |
| COc1cc(NC(=O)COC(=O)CO/N=C(\C)c2ccc3c(c2)OCO3)cc(OC)c1 | 14.6% |
| CCCOc1ccc(C(=O)Nc2c[nH]c(=O)[nH]c2=O)cc1 | -6.41% |
| CC(C)OCCCN(C)C1CCN(S(=O)(=O)c2ccc(-c3ccc(=O)[nH]n3)s2)CC1 | -35.8% |
| COc1ccc2sc(N(CCCN(C)C)C(=O)c3ccc(S(=O)(=O)N4CCCc5ccccc54)cc3)nc2c1.Cl | -14.4% |
| CCCOc1ccc(NC(=O)CC2C(=O)OCC3CCCCN32)cc1 (centres unmarked) | -4.12% |
| Cn1ncc(Cl)c1C(=O)N/N=C/c1cccc(OC2CSC2)c1 | 8.77% |
| Cc1ccc(C(=O)N/C(=C\c2ccc(-c3ccccc3[N+](=O)[O-])o2)C(=O)NCCCN2CCOCC2)cc1 | -61.9% |
| CCCCCOc1ccc(Br)cc1/C(C)=N/NC1=NCCN1 | -70.1% |
| O=C(CSc1nc2ccccc2c(=O)n1CCC(=O)N1CCCCC1)NCc1ccccc1 | -70.4% |
| Cc1ccn2c(NC3CCCC3)c(-c3ccncc3)nc2c1 | -10.2% |
| COC(=O)c1cc(S(=O)(=O)N2CCN(c3ccc([N+](=O)[O-])cc3)CC2)c[nH]1 | -53.9% |
| Cc1ccc(N(C(=O)Cc2cccs2)C(C(=O)NCC2CCCO2)c2ccncc2)cc1 (centres unmarked) | 11.5% |

| Structure (SMILES) | hERG current change (%, negative = inhibition) at 10uM |
| --- | --- |
| COC(=O)c1sccc1-n1cccc1C(=O)N1CCOCC1 | -44.5% |
| Cc1nc(SCCOc2ccccc2F)[nH]c(=O)c1Cc1ccccc1 | 46.9% |
| CCCCN=Cc1sc2ccc(OCC)cc2c1O | 3.66% |
| COc1cc2c(cc1O)C[C@H]1c3c(cc(O)c(OC)c3-2)CCN1C | -70.1% |
| COc1ccc(CC2(CO)CCN(Cc3cnn(-c4ccccc4OC)c3)CC2)cc1 | -64.8% |
| O=C(COc1ccccc1)N1CCN(Cc2c[nH]c3ccccc23)CC1 | -47.4% |
| CSc1scc2c1-c1nc(SCC(=O)C(C)(C)C)ncc1CC2 | 11% |
| CC(=O)c1c(N2CCN(c3cccc(Cl)c3)CC2)nc(=S)n(-c2ccccc2)c1C | -68.8% |
| O=C(/C=C/c1ccccc1)Nc1cc(S(=O)(=O)N2CCOCC2)ccc1N1CCCC1 | -1.04% |
| O=C(COc1ccccc1)NC1CCSC1=O (centres unmarked) | -72.9% |
| NS(=O)(=O)c1ccc(NCc2cc(Cl)ccc2OCc2ccccc2F)cc1 | -2.13% |
| CCN(CC)CCCNC(=O)c1[nH]c(C)c(C(=O)NC2CCCCC2)c1C | 12.9% |
| CCOc1cc(CNC(C)(C)CO)cc(Br)c1OCc1ccc(Cl)cc1Cl | -12.1% |
| CC(C)OC(=O)c1c(N)n(CC2CCCO2)c2nc3ccccc3nc12 (centres unmarked) | -29.3% |
| O=C(NC1CCS(=O)(=O)C1)/C(=C\c1ccccc1)NC(=O)c1ccccc1 (centres unmarked) | -11% |
| O=C(COc1ccccc1C(=O)Nc1ccccc1)NCCc1ccccc1 | 34.4% |
| Cc1c(NC(=S)/C=C2\N(C)c3ccccc3C2(C)C)c(=O)n(-c2ccccc2)n1C | 0.171% |
| O=C(N/N=C\c1c(O)ccc2ccccc12)c1ccc(O)cc1 | 14.3% |
| CC(=O)CCc1ccc(OCCCCn2cncn2)cc1 | -4.29% |
| COc1cccc(=O)c2c(C)oc(C)c12 | 3.11% |
